# PREPL inhibitor: inhibits the human prolyl oligopeptidase-like enzyme. Q4J6C6. recombinant PREPL, fluorescence polarization activity-based probe. inhibition, % at 5.96 µM. 0.68% of 320,000 active. AID 2751; in the data active means inhibition above about 43%;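 further: 0% = enzyme with DMSO and 100% = wells lacking enzyme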
# ZTA counter: ZTA (EBV) inhibition in EBNA-1 counter-screen; P03206; 0.15% of 320,000 active; ZTA-DNA binding, fluorescence polarization; inhibition, % at 11 µM; AID 2234; in the data active means inhibition above about 33%
# EBNA-1 inhibitor: blocks EBNA-1 binding to DNA. EBNA-1 DNA binding, fluorescence polarization. AID 1950. 0.34% of 300,000 active. inhibition, % at 14.8 µM; in the data active means inhibition above about 28%
# LYPLA1 inh: LYPLA1 (human) inhibition in PME1 counter-screen. O75608. recombinant LYPLA1, FP-Rh probe fluorescence polarization. inhibition, % at 5.9 µM. 0.16% of 320,000 active;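 active means inhibition above the mean of all tested compounds plus 3 SD, set per campaign, cut at about 14% in these data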;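 further: inhibitors block serine hydrolase probe labeling of LYPLA1 so polarization falls; 0% = enzyme with DMSO and 100% = wells lacking LYPLA1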
# LYPLA2 inh: LYPLA2 (human) inhibition in PME1 counter-screen | O95372 | recombinant LYPLA2, FP-Rh probe fluorescence polarization | inhibition, % at 5.9 µM | 0.38% of 320,000 active | AID 2177;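 active means inhibition above the screen-wide mean plus 3 SD, limit set per campaign, cut at about 26% in these data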;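 further: 0% = LYPLA2 with DMSO and 100% = wells lacking LYPLA2 enzyme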
# Target sequence (O95372 whole entry, looked up): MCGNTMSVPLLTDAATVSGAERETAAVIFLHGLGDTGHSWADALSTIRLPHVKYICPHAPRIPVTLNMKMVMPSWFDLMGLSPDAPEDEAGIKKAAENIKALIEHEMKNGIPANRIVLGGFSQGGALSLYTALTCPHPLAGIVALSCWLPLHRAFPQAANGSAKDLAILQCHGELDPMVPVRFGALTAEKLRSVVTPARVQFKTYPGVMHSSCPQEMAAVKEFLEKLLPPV
# EBNA-1 confirm: EBNA-1 (EBV) inhibition, confirmation. AID 2292. shares compounds with EBNA-1 inhibitor. Recombinant EBNA-1 DBD, Cy5-DNA fluorescence polarization. inhibition, % at 14.8 µM. 35% of 830 active;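 active means mean inhibition across replicates above a set limit taken from the earlier primary screen, cut at about 28% in these data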;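 further: plate controls were EBNA-1 protein with DMSO for no effect and wells lacking EBNA-1 for full effect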
# ZTA DNA inh trip: ZTA (EBV) inhibition, triplicate counter-screen | AID 2328 | inhibition, % at 11.1 µM | 830 tested, under 10 active | shares compounds with EBNA-1 inhibitor | Zta-ZRE DNA binding, Cy5 fluorescence polarization;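 active means mean inhibition over triplicates above a set limit taken from the primary EBNA-1 screen, cut at about 37% in these data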;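 further: purified full length Zta protein with Cy5 labeled ZRE DNA probe; 0% = Zta with DMSO and 100% = wells lacking Zta protein; inhibitors lower polarization by freeing the labeled DNA probe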
# The depositor's hits bear a star; x = no result shown. This is a sample that favours compounds with a hit; in the whole collection about 1.3% have one here.
SMILES,PREPL inhibitor,ZTA counter,EBNA-1 inhibitor,LYPLA1 inh,LYPLA2 inh,EBNA-1 confirm,ZTA DNA inh trip
Cn1c(=O)c(C(=O)CSc2nnc(Nc3ccccc3)s2)c(N)n(Cc2ccccc2)c1=O,-12,-3,35*,-7,-15,14,4
COc1ccccc1CNC(=O)c1ccc2nc3[nH]c4ccccc4c3nc2c1,-12,8,65*,-16,-42,67*,-10
CCc1nnc(NS(=O)(=O)c2ccc(NC(=S)NC(=O)/C=C/c3ccc(F)cc3)cc2)s1,-15,2,-3,-5,6,x,x
COc1ccc(CNC(=O)COC(=O)c2ccc(C)c(S(=O)(=O)N3CCOCC3)c2)cc1,2,x,x,x,x,x,x
CCNC(=S)N/N=C1\C(=O)c2cccc3cccc1c23,4,4,-6,4,-2,x,x
COc1cc(C(=O)Oc2ccc(/C=N/NC(=O)c3ccncc3)cc2)cc(OC)c1OC,1,0,34*,-7,0,-14,-11
COc1ccc(-c2ccc(C#N)c(SCC(=O)NCc3ccco3)n2)cc1OC,10,-6,45*,0,-6,41*,0
O=C(NC(=S)Nc1ccc(S(=O)(=O)N2CCCCCC2)cc1)c1cccs1,9,-13,85*,-6,-9,66*,18
O=C(Cc1ccccc1)Nc1scc(-c2ccccc2)c1C(=O)N1CCOCC1,0,-2,3,-2,4,x,x
O=C(N/N=C/c1ccc(-c2ccc(S(=O)(=O)Nc3ncccn3)cc2)o1)c1cc2ccccc2cc1O,27,28,32*,-9,-21,46*,41*
CCCCOc1ccc(C(=O)Nc2cccc(-n3cnnn3)c2)cc1OC,5,7,2,-11,-3,x,x
CCOc1ccccc1NC(=O)CN1C(=O)COc2ccc(C)cc21,2,-8,2,2,11,x,x
COc1ccc(CNC(=O)C2CCN(c3nnc(N4CCCC4=O)s3)CC2)cc1,9,0,5,5,5,x,x
CC(=O)C1=C(C)NC(SCC(=O)c2ccc(-c3ccccc3)cc2)=C(C#N)C1c1cccnc1 (stereo not drawn),35,4,36*,-18,-20,x,x
COc1ccc(NC(=O)c2ccc(C(=O)Nc3ccc(OC)cc3OC)cc2)c(OC)c1,23,-7,56*,-2,-7,51*,10
CSc1nsc(/C=C/Nc2ccc(F)cc2)c1C#N,8,-2,-1,-5,-8,x,x
CCOc1ccccc1NC(=O)CSc1nnc(CCC(=O)Nc2ccccc2F)n1C,8,6,4,2,2,x,x
Cc1ccc(S(=O)(=O)N2CCCC(C(=O)Nc3cccnc3)C2)cc1 (stereo not drawn),8,-10,-1,-1,2,x,x
O=C(NCCCO)Nc1ccc2nc(-c3ccco3)c(-c3ccco3)nc2c1,28,58*,1,-8,4,x,x
COC(=O)c1c(NC(=O)c2ccccc2)sc2c1CC(C)(C)OC2,4,13,32*,-1,2,2,0
Cn1c(O)c(N=NC(=O)c2cc(-c3cccs3)nc3ccccc23)c2ccccc21,7,-17,109*,4,2,82*,-8
COc1cccc(NC(=O)C2CCCN(S(=O)(=O)c3ccc(-n4cnnn4)cc3)C2)c1 (stereo not drawn),6,-14,55*,-2,-1,24,3
N#Cc1c(NC(=O)C2CC(c3ccccc3O)=NO2)sc2c1CCC2 (stereo not drawn),15,-6,34*,-6,4,x,x
CSc1ccc(CN2CCCC(N3CCN(c4ccccc4)CC3)C2)cc1 (stereo not drawn),-6,-28,-12,0,1,x,x
Cc1cccc(CC(=O)NCCN2CCCCC2)c1,2,-11,-7,3,5,x,x
O=C(C[C@@H]1C/C=C\C[C@@H](Cc2ccc(F)cc2)C(=O)OC[C@H]2CCCN2C1=O)NCCO,30,x,x,x,x,x,x
COc1ccc(-c2ccc(C#N)c(SCC(=O)NC3CC3)n2)cc1OC,-5,6,32*,-3,-5,13,4

# Screening results (PubChem)
